Compounds with a hit are over-represented: about 3.9% of the library has one in this group of screens.
Bead autofluor: flagged as autofluorescent in microsphere protease counterscreen; compound autofluorescence counterscreen, microsphere flow cytometry; hits give high values; fluorescence intensity (concentration not given with the values); 360,000 compounds, 3.1% hits; AID 624483; in the data active = fluorescence intensity above about 16000; inconclusive = no clear call, values can overlap the other calls
BoNT-F LC inh: BoNT F light chain protease inhibition | AID 588497 | Multiplex microsphere protease cleavage assay, flow cytometry | 360,000 compounds, 0.22% hits | inhibition, % at 10 µM; in the data active = inhibition above about 35%, passing the limit was not always enough; inconclusive = no clear call, values can overlap the other calls
VHR inh abs: DUSP3 (human) phosphatase inhibition. P51452. recombinant VHR phosphatase, pNPP absorbance. inhibition, % at 13.3 µM. 290,000 compounds, 0.52% hits. AID 1654; in the data active = inhibition above about 50%
Target sequence (P51452 whole entry, looked up): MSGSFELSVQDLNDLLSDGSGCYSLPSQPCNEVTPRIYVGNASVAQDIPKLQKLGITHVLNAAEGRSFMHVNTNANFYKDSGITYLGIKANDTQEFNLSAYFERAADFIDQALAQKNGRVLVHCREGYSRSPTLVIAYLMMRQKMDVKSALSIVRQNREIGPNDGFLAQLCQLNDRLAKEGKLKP
3CLpro inhibitor: SARS-CoV 3CLpro protease inhibition. P0C6X7. recombinant SARS-CoV 3CLpro, quenched FRET peptide cleavage. inhibition, % at 6 µM. 290,000 compounds, 0.14% hits; in the data active = inhibition above about 12%
Anthrax LF inh2: inhibitors of Bacillus anthracis lethal factor protease; P15917; multiplex microsphere protease cleavage assay, LF; inhibition, % at 10 µM; 360,000 compounds, 0.12% hits; AID 588501
BoNT A protease: BoNT A light chain protease inhibition; 360,000 compounds, 0.17% hits; multiplex microsphere protease substrate cleavage, flow cytometry; inhibition, % at 10 µM
Numbers stand for hits. Rule as the data show it, unless noted: active = inhibition above about 30%; inconclusive = no clear call, values can overlap the other calls; inactive = below that.

`Cc1cccc(CN(C)C)c1OC(=O)N(C)C` gave Bead autofluor 20578, BoNT-F LC inh inactive, VHR inh abs inactive, 3CLpro inhibitor inactive, Anthrax LF inh2 inactive and BoNT A protease inconclusive.
For CCOc1ccc(N2C(=O)c3cccnc3C2Nc2ccc(Cl)cc2)cc1 (stereo not drawn) the results were Bead autofluor 21889, BoNT-F LC inh inactive, VHR inh abs inactive, 3CLpro inhibitor inactive, Anthrax LF inh2 inactive and BoNT A protease inactive.
For CC(=O)N1CCc2cc(S(=O)(=O)CCC(=O)Nc3ccc(Cl)cc3F)ccc21 the results were Bead autofluor inactive, BoNT-F LC inh inactive, VHR inh abs inactive, 3CLpro inhibitor inactive, Anthrax LF inh2 inactive and BoNT A protease inactive.
For COc1cc(OC)cc(C(=O)N2CCC(N3CCCCCC3)CC2)c1 the results were Bead autofluor 19182, BoNT-F LC inh inactive, VHR inh abs inactive, 3CLpro inhibitor inactive, Anthrax LF inh2 inactive and BoNT A protease inactive.
`O=C(NCc1ccccc1Cl)c1cc(C(=O)C2CC2)c[nH]1` gave Bead autofluor inactive, BoNT-F LC inh inactive, VHR inh abs inactive, 3CLpro inhibitor inactive, Anthrax LF inh2 inactive and BoNT A protease inactive.
Screening CCc1ccc(CN(C)CCc2ccccn2)cc1 returned Bead autofluor 16273, BoNT-F LC inh inactive, VHR inh abs inactive, 3CLpro inhibitor inactive, Anthrax LF inh2 inactive and BoNT A protease inconclusive.
For COc1cc(C(C(=O)NC2CCCCC2)N(C(=O)Cc2c[nH]c3ccccc23)c2ccccc2C)cc(OC)c1OC (stereo not drawn) the results were Bead autofluor inactive, BoNT-F LC inh inactive, VHR inh abs inactive, 3CLpro inhibitor inactive, Anthrax LF inh2 inactive and BoNT A protease inactive.
`COc1ccccc1C(=O)Nc1cccc2cccnc12` gave Bead autofluor inactive, BoNT-F LC inh inactive, VHR inh abs inactive, 3CLpro inhibitor inactive, Anthrax LF inh2 inactive and BoNT A protease inactive.
`Cc1ccc(CS(=O)(=O)CCC(=O)NCCN(C)Cc2ccccc2)cc1` gave Bead autofluor 23874, BoNT-F LC inh inactive, VHR inh abs inactive, 3CLpro inhibitor inactive, Anthrax LF inh2 inactive and BoNT A protease inactive.
COc1ccc(Cc2noc(CN3CCCN(C4Cc5ccccc5C4)CC3)n2)cc1OC was read as Bead autofluor inactive, BoNT-F LC inh inactive, VHR inh abs inactive, 3CLpro inhibitor inactive, Anthrax LF inh2 inactive and BoNT A protease inactive.
For O=C(CCC(=O)N1CCc2ccccc2C1)N1CCN(S(=O)(=O)c2ccccc2)CC1 the results were Bead autofluor inactive, BoNT-F LC inh inactive, VHR inh abs inactive, 3CLpro inhibitor inactive, Anthrax LF inh2 inactive and BoNT A protease inactive.
Screening COc1ccc(CCC(=O)Nc2nnc(C(F)(F)F)s2)cc1 returned Bead autofluor inactive, BoNT-F LC inh inactive, VHR inh abs inactive, 3CLpro inhibitor inactive, Anthrax LF inh2 inactive and BoNT A protease inactive.
For O=C1Nc2ccccc2N=C(c2ccccc2)C1Br (stereo not drawn) the results were Bead autofluor inactive, BoNT-F LC inh inactive, VHR inh abs inactive, 3CLpro inhibitor inactive, Anthrax LF inh2 inactive and BoNT A protease inactive.
`Cc1cc2n(n1)SC(Nc1cccc3ccccc13)N2` (stereo not drawn) gave Bead autofluor 17932, BoNT-F LC inh inactive, VHR inh abs inactive, 3CLpro inhibitor inactive, Anthrax LF inh2 inactive and BoNT A protease inactive.
For Cc1ccc(CC(CC(=O)O)C(=O)NCC23CC4CC(CC(C4)C2)C3)cc1 (stereo not drawn) the results were Bead autofluor inactive, BoNT-F LC inh inactive, VHR inh abs inactive, 3CLpro inhibitor inactive, Anthrax LF inh2 inactive and BoNT A protease inactive.
Screening CCOC(=O)c1sc2cccc(Cl)c2c1N returned Bead autofluor inactive, BoNT-F LC inh inactive, VHR inh abs inactive, 3CLpro inhibitor inactive, Anthrax LF inh2 inactive and BoNT A protease inactive.
Screening CCOCCCNC(=S)N1CCCN(c2nc3cc(C)c(C)cc3cc2C#N)CC1 returned Bead autofluor inactive, BoNT-F LC inh inactive, VHR inh abs 52, 3CLpro inhibitor inactive, Anthrax LF inh2 inactive and BoNT A protease inactive.
O=C(Nc1nnc(-c2ccc3c(c2)CCCC3)o1)C1COc2ccccc2O1 (stereo not drawn) was read as Bead autofluor inactive, BoNT-F LC inh inactive, VHR inh abs 50, 3CLpro inhibitor inactive, Anthrax LF inh2 inactive and BoNT A protease inactive.
For Cc1nc2c(OCc3ccc(OC(F)F)cc3)cccn2c1N(C)C(=O)CCC1CCCC1 the results were Bead autofluor inactive, BoNT-F LC inh inactive, Anthrax LF inh2 inactive and BoNT A protease inactive.
Cc1ccc2nsnc2c1S(=O)(=O)NCc1cccnc1 was read as Bead autofluor 22869, BoNT-F LC inh inactive, VHR inh abs inactive, 3CLpro inhibitor inactive, Anthrax LF inh2 inactive and BoNT A protease inactive.
COc1ccc(CCNC(=O)CN(C2CCCCC2)S(C)(=O)=O)cc1OC was read as Bead autofluor inactive, BoNT-F LC inh inactive, VHR inh abs inactive, 3CLpro inhibitor inactive, Anthrax LF inh2 inactive and BoNT A protease inactive.
Oc1ccc2ccccc2c1/C=N/n1cnnc1 was read as Bead autofluor 22040, BoNT-F LC inh inactive, VHR inh abs inactive, 3CLpro inhibitor inactive, Anthrax LF inh2 inactive and BoNT A protease inactive.
Screening COc1cccc(OCCN2CCN(c3ncnc4c3cnn4-c3ccccc3)CC2)c1 returned Bead autofluor 16922, BoNT-F LC inh inactive, VHR inh abs inactive, 3CLpro inhibitor inactive, Anthrax LF inh2 inactive and BoNT A protease inactive.
`CCN(CC)CCCn1c2c(c(SCC(=O)N3CCCc4ccccc43)nc1=O)CCC2` gave Bead autofluor inactive, BoNT-F LC inh inactive, Anthrax LF inh2 inactive and BoNT A protease inactive.
For COC(=O)c1cc(COc2ccc3c4c(c(=O)oc3c2)CCCC4)c(C)o1 the results were Bead autofluor inactive, BoNT-F LC inh inactive, VHR inh abs inactive, 3CLpro inhibitor inactive, Anthrax LF inh2 inactive and BoNT A protease inactive.
Screening COc1ccc(S(=O)(=O)N2CCCCC2)cc1NC(=O)C1COc2ccccc2O1 (stereo not drawn) returned Bead autofluor inactive, BoNT-F LC inh inactive, Anthrax LF inh2 inactive and BoNT A protease inactive.
`Cc1cccc(NC(=O)CN(C)C(=O)Cc2ccc(-c3ccccc3)cc2)c1C` gave Bead autofluor inactive, BoNT-F LC inh inactive, Anthrax LF inh2 inactive and BoNT A protease inactive.
For Cn1c(SCCOc2cccc(Cl)c2)nnc1-c1ccncc1 the results were Bead autofluor inactive, BoNT-F LC inh inactive, VHR inh abs inactive, 3CLpro inhibitor inactive, Anthrax LF inh2 inactive and BoNT A protease inactive.
O=C(Nc1ccc(OCc2ccccc2)cc1)c1cccs1 was read as Bead autofluor inactive, BoNT-F LC inh inconclusive, VHR inh abs inactive, 3CLpro inhibitor inactive, Anthrax LF inh2 inactive and BoNT A protease inactive.
Screening O=C(Nc1ccn(Cc2c(F)c(F)c(F)c(F)c2F)n1)c1cccc(Cn2cc([N+](=O)[O-])cn2)c1 returned Bead autofluor inactive, BoNT-F LC inh inactive, VHR inh abs inactive, 3CLpro inhibitor inactive, Anthrax LF inh2 inactive and BoNT A protease inactive.
O=C(/C=C/c1cccc(Cl)c1)Nc1ccncc1 was read as Bead autofluor 21112, BoNT-F LC inh inactive, VHR inh abs inactive, 3CLpro inhibitor inactive, Anthrax LF inh2 inactive and BoNT A protease inactive.
For Cc1ccc(-n2nc3c([n+]2[O-])CCc2c-3no[n+]2[O-])cc1 the results were Bead autofluor 21683, BoNT-F LC inh inactive, VHR inh abs inactive, 3CLpro inhibitor inactive, Anthrax LF inh2 inactive and BoNT A protease inactive.

Compound activity from PubChem.
